Experimental data published in PubChem BioAssay (NCATS).
Results filed as inconclusive are left out. Unmarked numbers belong to inactive results. Calls follow the shape of the dose curve; as a rule, active = well fitted inhibition curve with a large enough effect; inconclusive = small, poorly fitted or top-dose-only effect; inactive = flat fitted curve, though single readings scatter.

tested on: MCC-26; experiment: qHTS assay to identify novel small-molecules to repurpose for Merkel cell carcinoma treatment (AID 1296009); conditions: MCC and control cell lines, CellTiter-Glo viability, 72 h; series mostly up to 46 µM; activity change, negative = cytotoxicity: at the top concentration; also: nearly all actives have a fitted effect of over 60% in size
Description: MCC is a rare and aggressive neuroendocrine skin cancer with limited treatment options. Approximately 80% of MCCs have the Merkel cell polyomavirus (MCPyV) DNA integrated into the host genome (virus-positive: VP-MCC) and viral oncogenes drive oncogenesis. The remaining MCCs are virus-negative (VN-MCC) and are caused by UV mutagenesis. To identify novel treatments for VP-MCC and/or VN-MCC we screened three VP-MCC cell lines (WAGA, MKL-1, MKL-2), three VN-MCC cell lines (MCC-13, MCC-26, UISO), and four immortalized, non-transformed control cell lines (HaCaT, HEK293T, CRL7250, NIH-3T3) against ~2,400 compounds in the NCGC Pharmaceutical Collection (NPC) and ~1,900 compounds in the Mechanism Interrogation PlatE (MiPE). Using cell viability as a readout (CellTiter-Glo assay) we found both overlapping and distinct drugs that can be repurposed for the treatment of VP-MCC and VN-MCC.
A high-throughput screen was conducted in 1536-well white flat bottom plates (Corning) on a Kalypsys robotic system. Cell lines WAGA, MKL-1, MKL-2, MCC-13, MCC-26, UISO, HaCaT, HEK293T, CRL7250, and NIH-3T3 were screened against 2 small molecule annotated drug libraries NPC and MIPE in dose response (8 and 11 pt. respectively) measuring cell viability after 72 hours of incubation. […] A 1,536 pintool (Kalypsys) was used to transfer 23 nL of compound in DMSO to the 1,536-well assay plates. After 72 hr incubation at 37 degree celsius, 2.5 uL of CellTiter-Glo (Promega) was dispensed into each well using a BiorapTR. Plates were incubated at room temperature for 10 min, transferred to a ViewLux (PerkinElmer) and the luminescence was recorded using an exposure time of 2 seconds. Relative luminescence units (RLUs) were normalized to in-plate controls (no cells as a positive (cytotoxicity) control, DMSO as negative control) and the normalized data was processed using NCATS in-house software.
% is scaled to controls: 0 for no effect and ±100 for the full control effect.

| SMILES | activity change, negative = cytotoxicity |
| --- | --- |
| Cc1cc(C)nc(NS(=O)(=O)c2ccc(N)cc2)n1 | -2.32% |
| NS(=O)(=O)c1ccc(C(=O)O)cc1 | 12.5% |
| COc1ccc(C(=O)N2CCN(CC(=O)N3CCOCC3)CC2)cc1 | 11.8% |
| OCCN1C[C@H](O)[C@@H](O)[C@H](O)[C@H]1CO | 5.93% |
| CC[C@]12CCCN3CCc4c(n(c5ccccc45)[C@@](O)(C(=O)OC)C1)[C@@H]32 | -1.31% |
| CCc1cccc(CC)c1NC(=O)CN(CC(=O)O)CC(=O)O | -2.74% |
| CCC(C)(CN(C)C)OC(=O)c1ccccc1 (stereo not given) | 2.94% |
| CN1CCN(C(=O)C2CCCCC2)CC1 | 5.52% |
| CCCCCCCCCCC(CO)CCCCCCCC (stereo not given) | 12.7% |
| O=C1CC[C@@H](C(=O)O)N1 | -8.2% |
| COc1ccc(Cc2cnc(N)nc2N)cc1OC | 9.02% |
| CC(=O)Oc1cccc(C)c1 | 13.2% |
| CC(=O)OCC(=O)[C@@]1(O)CC[C@H]2[C@@H]3CCC4=CC(=O)C=C[C@]4(C)[C@@]3(F)[C@@H](O)C[C@@]21C | -8.43% |
| COC(=O)N/N=C/c1c[n+]([O-])c2ccccc2[n+]1[O-] | -0.121% |
| C/C=C/C(=O)N(CC)c1ccccc1C | -5.82% |
| CCCNC(C)C(=O)Nc1c(C)csc1C(=O)OC (stereo not given) | -1.47% |
| O=C1c2cccc(O)c2C(=O)c2c(O)cccc21 | 4.17% |
| CC(CSC(=O)c1ccccc1)C(=O)N1C[C@@H](Sc2ccccc2)C[C@H]1C(=O)O (stereo not given in full) | 8.45% [at 16.1 µM] |
| Cc1c(N(C)C)c(=O)n(-c2ccccc2)n1C | 12.3% |
| Cn1c([N+](=O)[O-])cnc1COC(N)=O | -9.74% |

| SMILES | activity change, negative = cytotoxicity |
| --- | --- |
| O=C(O)C(S)C(S)C(=O)O (stereo not given) | 12.6% |
| COc1ccc(-c2cc(=O)c3c(O)cc(O[C@@H]4O[C@H](CO[C@@H]5O[C@@H](C)[C@H](O)[C@@H](O)[C@H]5O)[C@@H](O)[C@H](O)[C@H]4O)cc3o2)cc1O | 9.63% |
| CCCCCC(N)=O | 15.2% |
| CC(C)CCOC(=O)c1ccc(N(C)C)cc1 | 11.6% |
| CCCCCC(C)N (stereo not given) | 18.5% |
| COc1ccccc1OCC(O)CO (stereo not given) | 12.3% |
| CC1CCN(CCCC(=O)c2ccc(F)cc2)CC1 | -1.39% |
| NNC(=O)CP(=O)(c1ccccc1)c1ccccc1 | 3.13% |
| O=C1C(c2[nH]c3ccccc3c2O)=Nc2ccccc21 | -1.9% |
| c1ccc2[nH]ccc2c1 | 1.59% |
| O=C(NCN1CCOCC1)c1cnccn1 | -0.749% |
| O=S1(=O)OC(c2ccc(O)cc2)(c2ccc(O)cc2)c2ccccc21 | -13.5% |
| C[C@@H]1O[C@@H](OC[C@H]2O[C@@H](Oc3c(-c4ccc(O)c(O)c4)oc4cc(O)cc(O)c4c3=O)[C@H](O)[C@@H](O)[C@@H]2O)[C@H](O)[C@H](O)[C@H]1O | 7.02% |
| CC(=O)Nc1cccc(O)c1 | 0.641% |
| CC(=O)NS(=O)(=O)c1ccc(N)cc1 | -9.29% |
| O=C(NCCCN1CCOCC1)c1ccc(Cl)cc1 | 9.89% |
| CC(=O)Nc1ccc(C(=O)O)cc1 | 10.2% |
| CC(C(=O)O)c1ccc2c(c1)Cc1cccnc1O2 (stereo not given) | 17.1% |
| CC(C)C[C@@H](N)C(=O)O | 1.67% [at 16.1 µM] |
| CN1C[C@@H]2C[C@H]1CN2c1cc2c(cc1F)c(=O)c(C(=O)O)cn2C1CC1 | -1.35% [at 16.1 µM] |
